The source made the active and inactive calls. Unless noted, the rule behind the calls is not given here.
Tests used:
[1] = test system: Wnt5a (protein binding on small-molecule microarray); experiment: Wnt5a binders on small-molecule microarray, primary screen, biophysical, 635/667 nm fluorescence (AID 1142); conditions: 635 nm fluorescence, higher = more signal;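 note: fluorescence read at 667 nm with signal to noise per printed feature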
[2] = cell viability in Huh7 cells, primary screen, cytotoxicity control for HCV replication inhibitor project, CellTiter-Glo luminescence, basal, 48 h (AID 1143); conditions: Huh7 HCV replicon, higher = more signal, called active from +8 up or from −8 down;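 note: Huh7 hepatoma cells carrying a hepatitis C replication reporter with no stimulus; test concentration not given here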
[3] = P. aeruginosa biofilm formation inhibitors, primary screen, PAO1 strain, BacTiter-Glo luminescence, LB-PBS (AID 1144); conditions: 12 h, higher = more signal
[4] = CREB reporter modulators without forskolin, primary screen, cell-based, PC12, CRE-LacZ reporter, unstimulated (AID 1145); conditions: no forskolin, luminescence, 4.5 h, higher = more signal, called active from +8 up or from −8 down
[5] = CREB reporter modulators under forskolin, primary screen, cell-based, PC12, CRE-LacZ reporter, forskolin-stimulated (AID 1146); conditions: luminescence, 4.5 h, higher = more signal, called active from +8 up or from −8 down;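 note: PC12 cells with 6xCRE LacZ reporter stimulated by forskolin 10 µM; beta-galactosidase reporter signal reflecting CREB driven transcription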
[6] = biological target: Streptavidin (Streptomyces avidinii) (UniProt P22629); experiment: streptavidin binders on small-molecule microarray, primary screen, artefact control for SMM compound annotation, biophysical, 635/667 nm fluorescence (AID 1147); conditions: streptavidin binding, higher = more signal;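 note: signal reflects streptavidin binding to arrayed compounds as a control protein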
Streptavidin (Streptomyces avidinii), sequence (P22629 whole entry, looked up): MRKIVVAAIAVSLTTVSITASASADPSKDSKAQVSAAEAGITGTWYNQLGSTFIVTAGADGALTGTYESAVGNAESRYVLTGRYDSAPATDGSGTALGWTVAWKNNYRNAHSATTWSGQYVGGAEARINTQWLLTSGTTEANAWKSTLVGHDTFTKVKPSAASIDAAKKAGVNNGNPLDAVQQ

[7] = small-molecule binders of probe aInhba, primary screen, biochemical, small-molecule microarray, 635/667 nm fluorescence (AID 1148); conditions: higher = more signal;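 note: score merges 667nm spot fluorescence with signal-to-noise for antibody binding to printed compounds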
Torsin-1A (Homo sapiens) [8] = biological target: Torsin-1A (Homo sapiens) (UniProt O14656); experiment: torsin A binders from cell lysate, primary screen, small-molecule microarray, wild-type, 635/667 nm (AID 1149); conditions: COS7 hTOR1A-WT lysate, 635 nm fluorescence, higher = more signal
Torsin-1A (Homo sapiens), sequence (O14656 whole entry, looked up): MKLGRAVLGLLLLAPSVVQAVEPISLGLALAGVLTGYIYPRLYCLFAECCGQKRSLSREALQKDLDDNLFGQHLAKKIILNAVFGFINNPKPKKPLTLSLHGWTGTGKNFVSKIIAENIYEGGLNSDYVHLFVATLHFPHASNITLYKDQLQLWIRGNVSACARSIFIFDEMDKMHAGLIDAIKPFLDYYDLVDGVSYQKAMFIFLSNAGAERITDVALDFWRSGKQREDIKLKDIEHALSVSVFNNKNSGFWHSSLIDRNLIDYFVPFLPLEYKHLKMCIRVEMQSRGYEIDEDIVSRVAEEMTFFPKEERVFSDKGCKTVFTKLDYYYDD

Torsin-1A (Homo sapiens) [9] = biological target: Torsin-1A (Homo sapiens) (UniProt O14656); experiment: small-molecule binders of mutant TOR1A in lysate, primary screen, cell lysate, small-molecule microarray, COS7 lysate, 635/667 nm fluorescence (AID 1150); conditions: COS7 hTOR1A mutant lysate, 635 nm fluorescence, higher = more signal;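 note: score pools 667 nm emission and signal to noise measuring lysate protein binding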
[10] = test system: Sonic hedgehog protein (Shh); experiment: small-molecule binders of Shh protein, primary screen, biochemical, small-molecule microarray, 635/667 nm fluorescence (AID 1151); conditions: small-molecule microarray binding, 635 nm fluorescence; higher = more signal;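 note: Shh protein binding to compounds spotted on small-molecule microarray slides; score combines spot fluorescence intensity with signal-to-noise across triplicate slides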

SMILES | composite z-score [1] | z-score [2] | z-score [3] | z-score [4] | z-score [5] | composite z-score [6] | composite z-score [7] | composite z-score (Torsin-1A (Homo sapiens) [8]) | composite z-score (Torsin-1A (Homo sapiens) [9]) | composite z-score [10]
C[C@@]1([C@@H](NS(=O)(=O)c2cccc3cccnc23)c2ccc(-c3ccccc3)cc2)C[C@H]1C1CCCCC1 | 0.17 | -2.15 (inactive) | 0.33 (inactive) | 0.583 (inactive) | -0.152 (inactive) | 1.15 | 0.417 | -0.293 | 0.0327 | -0.517
CN1C(=O)C2CC=C(C3=CCO[C@@H]3[C@H]3CCCN3S(=O)(=O)c3ccccc3[N+](=O)[O-])CC2C1=O (stereo not given in full) | 0.0169 | 0.459 (inactive) | 0.0769 (inactive) | -0.505 (inactive) | 1.14 (inactive) | -0.102 | 0.0516 | -0.23 | -0.282 | -0.151
Cc1ccc(S[C@]2(C(=O)NCC(C)C)CC(=O)N(C(C)C)[C@@H]2c2ccc(CO)cc2I)cc1 | 0.241 | -1.44 (inactive) | 0.502 (inactive) | 0.0909 (inactive) | 0.205 (inactive) | -0.807 | -0.173 | -0.782 | -0.607 | -1.07
COc1ccc(CCNC(=O)[C@@H]2c3ccccc3C(=O)N(Cc3cc(F)cc(C(F)(F)F)c3)[C@H]2c2ccc(CO)cc2)cc1 | 0.0093 | -0.489 (inactive) | 0.869 (inactive) | 0.585 (inactive) | -1.11 (inactive) | 0.234 | 0.396 | 0.642 | 0.478 | 0.618
CCOC(=O)C[C@H]1[C@H](OC(=O)c2cc3ccccc3oc2=O)[C@@H](NC(=O)c2ccc(-c3ccccc3)cc2)c2cc(OCCCO)ccc2N1C(=O)Cc1ccc(OC)cc1 | 0.391 | -0.346 (inactive) | -0.301 (inactive) | 0.666 (inactive) | 0.0179 (inactive) | 0.385 | -0.0095 | 0.195 | 0.775 | 0.989
O=C(NCC(F)(F)F)[C@@H]1c2ccccc2C(=O)N(Cc2cc(C(F)(F)F)cc(C(F)(F)F)c2)[C@H]1c1ccc(CO)cc1 | 0.362 | -1.49 (inactive) | -0.483 (inactive) | 0.701 (inactive) | -1 (inactive) | -0.49 | 0.0074 | 0.325 | 0.201 | 0.363
C=C(C(=O)CC[C@@H](OC(=O)c1ccccc1-c1ccccc1C(=O)O)c1cccc(OCCO)c1)C(C)C | 0.655 | 0.954 (inactive) | -0.417 (inactive) | 2.16 (inactive) | 2.88 (inactive) | -0.364 | 0.0391 | 2.85 | 1.59 | 1.95
CCCC[C@@H](O)C1=C(C)Cn2c(=O)n(-c3ccccc3)c(=O)n2[C@H]1CO | 0.0027 | -1.07 (inactive) | -0.275 (inactive) | 1.77 (inactive) | -0.844 (inactive) | -0.463 | -0.251 | 0.0705 | 0.141 | 0.317
CCCCCCc1nc(Cc2cc(OC)c(OC)c(OC)c2)c(C)c2c1[Si](C(C)C)(C(C)C)OC2 | 0.0854 | -3.36 (inactive) | -1.44 (inactive) | 0.367 (inactive) | -0.634 (inactive) | -0.0336 | 0.0275 | 0.246 | 0.0486 | 0.372
CC(=O)NCCCC[C@@H]1NC(=O)[C@H]2C[C@@H](C(=O)NCCCCCN)[C@@H](c3ccc(O)cc3)N2C1=O | 0.0662 | 0.0104 (inactive) | 0.447 (inactive) | -0.0038 (inactive) | 0.126 (inactive) | 0.947 | -0.0658 | 0.274 | 0.568 | 1.01
COc1ccc(C(O)C2C=CC3C(=O)N(C)C(=O)C3N2Nc2ccccc2)cc1 (stereo not given) | -0.0927 | -2.05 (inactive) | -0.371 (inactive) | -0.143 (inactive) | 0.459 (inactive) | 1.41 | 0.195 | 0.271 | 0.994 | 0.011
CCN1C(=O)C2CC(=O)C3C(CN(S(=O)(=O)c4ccc(C)cc4)C3c3ccc(C)cc3)C2C1=O (stereo not given) | 0.235 | -1.49 (inactive) | 1.03 (inactive) | -0.676 (inactive) | -0.202 (inactive) | 0.851 | -0.0471 | 0.364 | 0.915 | 0.184
COC(=O)c1ccc(OC)c(/C=C\CC(OC(=O)c2ccncc2)c2ccccc2)c1 (stereo not given) | 0.114 | -3.7 (inactive) | -0.526 (inactive) | 12.5 (active) | -1.88 (inactive) | 1.79 | -0.154 | 0.217 | 0.292 | 1.14

Reference: PubChem BioAssay
